Sampled rows, rich in hits. Any-hit rate of the full collection: about 2%.
KCNH2 3.1 block – KCNH2 3.1 (human) potassium channel inhibition | U2OS KCNH2 3.1, thallium flux FluxOr; hits give low values | activity change, % (tested at about 1.8 µM) | hit rate 0.95% among 340,000;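 active = maximum activity change below -70%; inconclusive = maximum activity change from -70% to -50%; inactive = maximum activity change above -50%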;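 note: thallium influx rate constant from kinetic fluorescence after stimulation buffer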
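U2OS cells transduced with KCNH2 3.1 mutant virus (1.77 x 10^8 /mL, 4 h), plated overnight at 37 C, loaded 45 min with FluxOr dye plus Red40 quencher. Thallium flux rate constant from kinetic reads after stimulation buffer, normalised to controls.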
JMJD2E inh – JMJD2E (human) inhibition | JMJD2E catalytic domain, FDH-coupled NADH fluorescence (FDH is formaldehyde dehydrogenase) | Potency, µM (doses to about 57.1 µM), actives largely listed as inhibitors | hit rate 1.6% among 230,000 | AID 2147; active = well fitted inhibition curve with a large enough effect, not every such curve was filed as active; inconclusive = small, poorly fitted or top-dose-only effect, or another doubt; inactive = no such curve, though single readings can be large or run the other way; note: nearly all actives have a fitted effect of over 50% in size
CtBP-E1A inh – inhibitors of CtBP/E1A interaction | AlphaScreen GST-E1A/His-CtBP binding, 1536-well; hits give low values | activity change, % (test concentration not listed) | hit rate 0.49% among 340,000 | AID 651724
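GST-E1A and His-tagged CtBP (125 nM each as 5X stock) were preincubated with pin-transferred compound for 2 h at 37 °C in the dark, then glutathione donor and nickel acceptor beads were added for 1 h before AlphaScreen reading.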
Six1-Eya2 blk – blocks human Six1 binding to Eya2; Q15475+O00167; AlphaScreen GST-Six1/His-Eya2 binding, biochemical; hits give low values; activity change, % (concentration not given with the values); hit rate 0.56% among 360,000; AID 651725
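GST-Six1 + His-Eya2 (5X stock: 250/500 nM); Tris pH 8.0, 300 mM NaCl, 0.05% BSA, 0.02% Tween 20; GSH donor/Ni acceptor beads; 1 h 37 °C dark; AlphaScreen readout.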
KCNH2 WT inh – inhibitors of human wildtype KCNH2 potassium channel. Q12809. activity change, % at 1.84 µM. hit rate 0.37% among 340,000. U2OS, BacMam KCNH2, thallium flux FluxOr; hits give low values. AID 720551;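 active = maximum activity change below -70%; inconclusive = maximum activity change between -70% and -50%; inactive = maximum activity change above -50%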
Target sequence (Q12809 whole entry, looked up): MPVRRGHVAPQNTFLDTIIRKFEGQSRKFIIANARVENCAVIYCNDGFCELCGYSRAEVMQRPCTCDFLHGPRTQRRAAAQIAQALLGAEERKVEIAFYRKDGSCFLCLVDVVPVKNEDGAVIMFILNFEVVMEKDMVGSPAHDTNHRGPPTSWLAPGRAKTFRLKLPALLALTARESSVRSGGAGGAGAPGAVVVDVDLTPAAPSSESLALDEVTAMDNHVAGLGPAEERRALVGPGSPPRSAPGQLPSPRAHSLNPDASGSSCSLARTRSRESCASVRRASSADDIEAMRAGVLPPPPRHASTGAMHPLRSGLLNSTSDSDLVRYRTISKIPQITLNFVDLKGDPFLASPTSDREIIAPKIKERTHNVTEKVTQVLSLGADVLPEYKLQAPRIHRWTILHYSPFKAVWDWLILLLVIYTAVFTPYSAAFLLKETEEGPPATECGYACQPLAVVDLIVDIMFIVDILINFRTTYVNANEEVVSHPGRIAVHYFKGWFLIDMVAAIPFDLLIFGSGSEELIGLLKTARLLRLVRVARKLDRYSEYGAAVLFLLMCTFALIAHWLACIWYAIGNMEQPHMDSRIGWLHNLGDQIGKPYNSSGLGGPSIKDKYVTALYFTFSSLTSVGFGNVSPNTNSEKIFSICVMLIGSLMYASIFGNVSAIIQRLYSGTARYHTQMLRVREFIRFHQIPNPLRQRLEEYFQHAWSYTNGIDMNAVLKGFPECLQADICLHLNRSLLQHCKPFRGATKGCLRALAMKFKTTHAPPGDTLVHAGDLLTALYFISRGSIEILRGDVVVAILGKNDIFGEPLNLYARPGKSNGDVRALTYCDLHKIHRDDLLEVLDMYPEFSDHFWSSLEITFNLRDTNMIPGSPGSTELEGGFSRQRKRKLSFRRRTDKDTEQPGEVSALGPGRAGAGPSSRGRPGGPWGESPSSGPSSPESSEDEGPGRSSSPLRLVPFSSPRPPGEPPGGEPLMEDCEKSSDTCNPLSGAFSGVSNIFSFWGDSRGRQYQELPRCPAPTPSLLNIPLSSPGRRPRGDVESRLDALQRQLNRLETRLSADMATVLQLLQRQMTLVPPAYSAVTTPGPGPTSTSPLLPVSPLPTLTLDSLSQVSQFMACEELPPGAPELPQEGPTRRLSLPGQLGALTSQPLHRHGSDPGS
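U2OS cells transduced with wild-type KCNH2 virus are loaded with FluxOr dye for 45 min, and thallium flux is measured in kinetic reads before and after stimulation buffer. Rate constants are normalized to DMSO controls.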
Numbers stand for hits; – = inactive; ? = inconclusive; · = no result shown. Cut-off read from the data, not from the text of the source, unless noted: active = activity change below about -65%; inconclusive = mostly about -30% to -63%; inactive = weaker than that.

SMILES | KCNH2 3.1 block | JMJD2E inh | CtBP-E1A inh | Six1-Eya2 blk | KCNH2 WT inh
O=[N+]([O-])c1cc2oc3c(c2c(C=NCc2ccncc2)c1O)CCCC3 | – | 28.2µM | – | – | –
O=C(CN1CCN(c2nc(-c3ccc(F)cc3)cs2)CC1)Nc1ccc2c(c1)OCO2 | -124 | – | – | – | –
CN1CCc2c(sc(NC(=O)Cc3ccccc3)c2C#N)C1 | – | · | – | – | –
CCn1c(C)cc(/C=C2/NC(=O)N(CC(=O)Nc3cccc(C)c3)C2=O)c1C | – | 22.4µM | – | – | –
O=C(CNC(=O)C1COc2ccccc2O1)N/N=C/c1ccc(O)cc1O (stereo not given) | · | 28µM | -88 | -88 | –
CC1=NN(c2ccc([N+](=O)[O-])cc2)C(=O)/C1=C\N(C)C | – | – | – | – | –
O=C1/C(=C\c2ccco2)SC(=S)N1C1CCS(=O)(=O)C1 (stereo not given) | – | 28.2µM | – | – | –
COc1cc(NC(=O)NCCN2CCN(c3ccc(Cl)cc3)CC2)ccc1C | -81.5 | – | – | – | –
O=C(/C=C/c1ccc(F)cc1)NNC(=O)CCN1CCN(Cc2ccccc2)CC1 | -105 | – | – | – | –
O=c1cc(CN2CCN(Cc3ccccc3)CC2)c2ccc(O)cc2o1 | -84.7 | · | – | – | ?
CCOc1ccc(C(=S)NC2CCCCC2)cc1 | – | – | – | – | –
CCn1nc(C)c(CN2CCC(C(=O)Nc3cccc(-c4cccc(F)c4)c3)CC2)c1C | -78.4 | · | · | – | ?
CCCc1ncc(C(O)c2ccccc2OC)n1C (stereo not given) | – | – | – | – | -201.1
O=C1OC(c2ccccc2)/C(=C(/O)c2ccccc2)C1=O (stereo not given) | – | – | – | – | –
CCCc1nnc(NC(=O)CC(=O)OCC)s1 | – | – | – | – | –
N=C1/C(=C\c2ccc(SCc3ccco3)o2)C(=O)N=C2SC=NN12 | – | 28.2µM | – | ? | –
O=C(Cn1cncn1)NCCCc1ccccc1 | – | – | – | – | -177
O=C(NC(c1ccc(F)cc1)c1ccc2ccccc2n1)C1CCN(Cc2ccc3ccccc3n2)CC1 (stereo not given) | · | · | ? | – | ·
COc1ccccc1NC(=S)NNC(=O)c1cc(C)nn1C | – | – | – | – | –
CN(CC1CCCO1)S(=O)(=O)c1ccc(C(=O)Nc2ccccc2F)cc1 (stereo not given) | · | · | – | – | –
O=C(Nc1cccc(-n2cnnn2)c1)c1cc(Cl)ccc1Cl | – | · | – | – | –
COc1ccc(CNC(=O)/C=C/c2ccc(S(=O)(=O)NCc3ccco3)cc2)cc1OC | – | – | – | – | –
COc1ccc(O)c(/C=N/NC(=O)c2cc(=O)[nH]c3ccccc23)c1 | – | 7.1µM | ? | -92 | –
Cc1ccc(Nc2c(-c3ccccn3)nc3cc(C)ccn23)cc1 | – | – | -93.1 | -81.5 | –
Cc1ccc(CN2CCN(Cc3cccn3-c3ccccn3)CC2CCO)cc1 (stereo not given) | -72 | – | · | – | -76
SMILES | KCNH2 3.1 block | JMJD2E inh | CtBP-E1A inh | Six1-Eya2 blk | KCNH2 WT inh
CCOc1ccc(OCc2cccc(C(=O)N/N=C/c3cccnc3)c2)cc1 | – | – | – | – | –
C#Cc1ccc([C@H]2C=C(C(=O)NCc3ccccc3)O[C@@H](OCC)[C@@H]2CCCO)cc1 | – | – | – | – | –
CCOc1c(Cl)cc(CNc2ccc(N3CCCC3)cc2)cc1OC | – | 8.9µM | – | ? | –
COc1ccc(C(=O)C(C)OC(=O)CNC(=O)C2CCCCC2)cc1 (stereo not given) | – | · | · | – | –
COc1ccc(NC(=O)c2coc3ccccc23)cc1OC | – | – | – | – | -341.0
CCOC(=O)c1c(NC(=O)C(=O)N/N=C/c2ccccc2O)sc2c1CCCCC2 | – | 31.6µM | – | – | –
O=C(CCc1ccc(S(=O)(=O)NCCc2ccccc2)cc1)NCc1ccc2c(c1)OCO2 | – | – | – | – | –
CCOC(=O)N1CCN(S(=O)(=O)c2ccc(C(=O)NNc3nc4cc(C)cc(C)c4s3)cc2)CC1 | – | 25µM | – | – | –
CN(CC(=O)Nc1cccc(Cl)c1)S(=O)(=O)/C=C/c1ccccc1 | – | · | – | – | –
CCOC(=O)N1CCN(S(=O)(=O)c2ccc(C(=O)NNc3nc4c(C)cc(C)cc4s3)cc2)CC1 | – | – | – | – | –
CS(=O)(=O)c1ccc(S(=O)CC(=O)Oc2ccc(Cl)cc2)c([N+](=O)[O-])c1 (stereo not given) | – | 3.2µM | – | – | –
COc1ccc(C2c3ccc(O)cc3Oc3ncn4nc(-c5ccccn5)nc4c32)cc1OC (stereo not given) | – | ? | ? | ? | –
CCN1CCN(C(c2ccc(OC)cc2)C(O)C(=O)c2c[nH]c3ccccc23)CC1 (stereo not given) | -99 | – | – | – | -104
O=C(Nc1ccc2cn[nH]c2c1)c1c(Cl)cccc1Cl | – | – | – | – | –
CC(=O)Nc1ccc(CN2CCc3c([nH]c4ccccc34)C2c2ccccn2)cc1 (stereo not given) | · | 25µM | – | – | –
C/C(=N\Nc1cccc2cccnc12)c1ccccn1 | – | ? | – | – | –
O=C(O)CCCCCNS(=O)(=O)c1cccc2c1C(=O)c1ccccc1C2=O | – | – | – | -76.4 | –
c1ccc(CNc2nc(-c3ccccn3)nc3ccccc23)cc1 | – | · | -77 | ? | –
OCC[C@@H]1C[C@@H](O)[C@H](O)[C@@]2(CCc3ccccc3CO2)O1 | – | · | – | – | –
COc1ccc(-c2c(-c3cc(OC)cc(OC)c3)n(C)c3ccc(-c4cnc(N)nc4)cc23)cc1 | – | · | – | – | –
Cc1cc(C)n2c(Nc3ccc4c(c3)OCCO4)c(-c3ccccn3)nc2n1 | · | · | ? | -88.8 | ·
Cc1ccc(NC(=O)c2ncn(CCCNCCCc3ccccc3)n2)cc1C | -91 | · | – | – | -80
Cc1nnc(SCC(=O)N/N=C/c2ccc(-c3ccc(C)c(Cl)c3)o2)s1 | – | – | – | – | –
COc1cccc(/C=N/NC(=O)N/N=C/c2cccc(OC)c2O)c1O | – | · | ? | ? | –
CCn1cc(C2=NC(C)CO2)c2ccccc21 (stereo not given) | -71 | – | – | – | –
SMILES | KCNH2 3.1 block | JMJD2E inh | CtBP-E1A inh | Six1-Eya2 blk | KCNH2 WT inh
COc1ccc(NC(=O)NCCCN2CCN(c3cc(C)ccc3C)CC2)cc1 | -91.6 | – | – | – | –
Cc1cc(C(=O)N/N=C/c2ccc3c(c2)OCO3)c(C)n1-c1ccc(F)cc1 | – | – | – | – | –
O=C(Nc1nc2ccccc2[nH]1)c1ccc(Cl)c([N+](=O)[O-])c1 | – | – | – | – | –
Cc1ccc(Nc2cc(C)nc(-c3ccccc3)n2)cc1 | -77.2 | · | – | – | –
Cc1ccc(NC(=O)c2cc3ccccc3oc2=N)cc1 | – | · | · | – | –
Nc1cc2nc3ccccc3oc-2cc1=O | – | 13µM | ? | – | –
C/C(=N/NC(=O)CNC(=O)c1ccco1)c1ccco1 | – | · | – | – | –
